What all share (experiment): qHTS profiling for inhibitors of Plasmodium falciparum proliferation (AID 504749); note: nearly all actives have a fitted effect of over 60% in size
Common to all, as to conditions: P. falciparum in erythrocytes, SYBR Green DNA, 72 h; series mostly up to 28.7 µM
On the technique in general: Quantitative high-throughput screening tests each substance at several concentrations.

One assay concerns CP291. In a few lines: (§1)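 P. falciparum-infected erythrocytes (0.3% parasitemia, 2.5% hematocrit) incubated with compound 72 h at 37 C, 5% CO2. Parasite DNA detected by SYBR Green after lysis, overnight at room temperature; normalised to 0.29 uM artemisinin and DMSO.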
The test system of another assay is CP297. The procedure, abridged:
as §1

For the next assay, the system named is CP305. The procedure, abridged: as §1
The subject of another assay is CP315. The procedure, abridged: as §1
Another assay concerns CP325. The procedure, abridged:
as §1

For a further assay, the system named is CP329. The procedure, abridged:
as §1

Another assay concerns CP335. In a few lines: as §1
Another assay concerns DFO2036. In a few lines:
as §1

Another assay has as its system DIV14. In a few lines: as §1
In a further assay the test system is DIV17. The procedure, abridged:
as §1

A further assay relates to DIV30. In a few lines:
as §1

The subject of the next assay is Dd2. The procedure, abridged:
as §1

In another assay the test system is ECU. In a few lines: as §1
For the next assay, the system named is FAB9. In a few lines:
as §1

The subject of another assay is GB4. The procedure, abridged:
as §1

The next assay has as its system HB3. The procedure, abridged:
as §1

A further assay deals with ICS. In a few lines:
as §1

In another assay the test system is JCK. The procedure, abridged:
as §1

Another assay has as its system N140. The procedure, abridged: as §1
Another assay deals with P93_24. The procedure, abridged:
as §1

Inconclusive results are not listed. Active and inactive are the calls of the source. Calls come from the whole dose curve; as a rule, active = well fitted inhibition curve with a large enough effect; inconclusive = small, poorly fitted or top-dose-only effect; inactive = flat fitted curve, though single readings scatter.
Potency is the fitted concentration of half-maximal effect.

`NCCc1ccn[nH]1`: the Potency entry with CP291, in the assay on CP297, in the assay with CP305, with CP315, with CP325 and in the assay on CP329 was “inactive” throughout. The Potency entry with CP335, in the assay on DFO2036, in the assay with DIV14, in the assay with DIV17, in the assay on DIV30 and in the assay with Dd2 was “inactive” each time. Also, the Potency entry in the assay on ECU, in the assay with FAB9, in the assay on GB4, with HB3, in the assay with ICS and with JCK was “inactive” throughout. Besides, the Potency entry in the assay with N140 and in the assay with P93_24 was “inactive” each time.
On to `CCOC(=O)n1ccn(C)c1=S`, for which the Potency result in the assay on CP291, in the assay on CP297, in the assay on CP305, with CP315, with CP325 and in the assay with CP329 was “inactive” each time. For the same molecule, the Potency result with CP335, in the assay with DFO2036, in the assay on DIV14, with DIV17, in the assay on DIV30 and in the assay with Dd2 was “inactive” in each case. For the same molecule, the Potency result with ECU, in the assay with FAB9, in the assay with GB4, with HB3, with ICS and in the assay with JCK was “inactive” each time. Moreover, the Potency entry with N140 and with P93_24 was “inactive” throughout.
With `Cc1c(C(N)=O)cc([N+](=O)[O-])cc1[N+](=O)[O-]`, the Potency entry in the assay with CP291, in the assay on CP297, with CP305, in the assay with CP315, with CP325 and with CP329 was “inactive” each time. Besides, the Potency entry in the assay on CP335, in the assay on DFO2036, in the assay on DIV14, in the assay with DIV17, in the assay with DIV30 and in the assay with Dd2 was “inactive” in each case. In addition, the Potency result in the assay with ECU, with FAB9, with GB4, with HB3, in the assay on ICS and in the assay with JCK was “inactive” each time. Further, the Potency entry in the assay on N140 and in the assay on P93_24 was “inactive” each time.
`O=C(O)CNC(=O)c1ccccc1`: the Potency entry with CP291, in the assay on CP297, in the assay on CP305, in the assay on CP315, in the assay on CP325 and in the assay with CP329 was “inactive” in each case. For the same molecule, the Potency entry with CP335, with DFO2036, in the assay with DIV14, in the assay on DIV17, in the assay on DIV30 and with Dd2 was “inactive” throughout. The Potency entry in the assay on ECU, in the assay on FAB9, in the assay with GB4, in the assay on HB3, in the assay with ICS and in the assay with JCK was “inactive” throughout. The Potency entry with N140 and in the assay on P93_24 was “inactive” in each case.
As for `O=C1c2ccccc2C(=O)C1c1ccccc1`, the Potency entry in the assay with CP291, in the assay on CP297, in the assay on CP305, in the assay with CP315, in the assay with CP325 and with CP329 was “inactive” each time. In addition, the Potency entry in the assay on CP335, in the assay with DFO2036, in the assay on DIV14, with DIV17, in the assay with DIV30 and in the assay on Dd2 was “inactive” in each case. In addition, the Potency entry with ECU, with FAB9, with GB4, with HB3, in the assay with ICS and in the assay with JCK was “inactive” in each case. Also, the Potency result with N140 and with P93_24 was “inactive” in each case.
Take `C=CCc1ccc(O)c(OC)c1`: the Potency entry in the assay on CP291, in the assay with CP297, in the assay on CP305, in the assay with CP315, with CP325 and in the assay with CP329 was “inactive” each time. Also, the Potency entry in the assay on CP335, in the assay on DFO2036, with DIV14, with DIV17, with DIV30 and in the assay on Dd2 was “inactive” in each case. In addition, the Potency result in the assay on ECU, with FAB9, with GB4, in the assay with HB3, in the assay on ICS and in the assay with JCK was “inactive” each time. Moreover, in the assay on N140, the Potency result was “inactive”.
Take `COc1cccc2c1C(=O)c1c(O)c3c(c(O)c1C2=O)C[C@@](O)(C(C)=O)C[C@@H]3O[C@H]1C[C@H](N)[C@H](O)[C@H](C)O1`: the Potency was 5360 nM (active) with CP291; 7570 nM (active) with CP297; 4780 nM (active) with CP305; 7570 nM (active) in the assay with CP315; 8490 nM (active) with CP325; 6010 nM (active) in the assay with CP329. Also, the Potency is 4780 nM (active) with CP335; 4470 nM (active) with DFO2036; 1900 nM (active) in the assay on DIV14; 1350 nM (active) in the assay on DIV17; 6750 nM (active) in the assay on DIV30; 2240 nM (active) in the assay with Dd2. Besides, the Potency in the assay on ECU was 8910 nM (active); with FAB9 it was 3980 nM (active); with GB4 it was 1900 nM (active); in the assay on HB3 it was 4470 nM (active); in the assay on ICS it was 1410 nM (active); with JCK, 11200 nM (active). Further, the figures for the Potency in the assay with N140 and in the assay on P93_24 were 4470 nM (active) and 3980 nM (active), respectively.
Turning to `CCCCC(CC)CN=C(N)NC(N)=NCCCCCCN=C(N)NC(N)=NCC(CC)CCCC` (centres undefined), the Potency in the assay on CP291 is 1690 nM (active); with CP297, 3380 nM (active); in the assay with CP305 it was 1690 nM (active); with CP315 it was 1350 nM (active); with CP325 it was 1200 nM (active); in the assay with CP329 it was 1510 nM (active). Besides, the Potency is 1510 nM (active) in the assay on CP335; 3160 nM (active) with DFO2036; 1350 nM (active) with DIV14; 1200 nM (active) with DIV17; 1200 nM (active) with DIV30; 2000 nM (active) in the assay with Dd2. In addition, the Potency in the assay on ECU was 1120 nM (active); with FAB9, 1780 nM (active); in the assay on GB4, 1510 nM (active); in the assay on HB3, 2240 nM (active); in the assay on ICS, 316 nM (active); in the assay on JCK, 3980 nM (active). The Potency in the assay with N140 was 1000 nM (active); with P93_24 it was 1780 nM (active).
For `CN=C(NC#N)NCCSCc1csc(N=C(N)N)n1`, the Potency entry in the assay on CP291, in the assay with CP297, with CP305, in the assay on CP315, in the assay with CP325 and in the assay with CP329 was “inactive” each time. Also, the Potency result in the assay with CP335, with DFO2036, in the assay on DIV14, in the assay on DIV17, in the assay on DIV30 and in the assay on Dd2 was “inactive” throughout. Moreover, the Potency entry in the assay with ECU, in the assay with FAB9, in the assay with GB4, with HB3, in the assay on ICS and with JCK was “inactive” each time. Also, the Potency entry with N140 and in the assay with P93_24 was “inactive” in each case.
On to `NC(=NCCCCCCN=C(N)/N=C(\N)Nc1ccc(Cl)cc1)/N=C(\N)Nc1ccc(Cl)cc1`, for which the Potency was 1350 nM (active) in the assay on CP291; 2130 nM (active) in the assay with CP297; 1200 nM (active) in the assay on CP305; 1070 nM (active) with CP315; 1900 nM (active) in the assay with CP325; 1690 nM (active) in the assay with CP329. The Potency is 1690 nM (active) in the assay on CP335; 1780 nM (active) in the assay on DFO2036; 1070 nM (active) with DIV14; 1070 nM (active) in the assay with DIV17; 1510 nM (active) in the assay with DIV30; 2000 nM (active) in the assay on Dd2. In addition, the Potency was 2240 nM (active) in the assay on ECU; 2000 nM (active) in the assay with FAB9; 1070 nM (active) with GB4; 4470 nM (active) with HB3; 355 nM (active) in the assay with ICS; 3980 nM (active) with JCK. Also, the Potency with N140 was 4 nM (active); in the assay with P93_24, 1000 nM (active).
`COC(=O)[C@@H]1CC2=CC(=O)CC[C@]2(C)[C@@]23O[C@@H]2C[C@@]2(C)[C@@H](CC[C@@]24CCC(=O)O4)[C@H]13`: the Potency result with CP291, in the assay with CP297, in the assay with CP305, with CP315, in the assay on CP325 and with CP329 was “inactive” each time. Further, the Potency entry in the assay with CP335, with DFO2036, with DIV14, in the assay on DIV17, in the assay with DIV30 and with Dd2 was “inactive” in each case. For the same molecule, the Potency result in the assay on ECU, in the assay with FAB9, in the assay on GB4, with HB3, in the assay with ICS and in the assay on JCK was “inactive” each time. In addition, the Potency entry with N140 and in the assay with P93_24 was “inactive” each time.
Regarding `Nc1ccc(C(=O)O)cc1`, the Potency entry in the assay on CP291, in the assay with CP297, with CP305, in the assay on CP315, in the assay on CP325 and with CP329 was “inactive” each time. Moreover, the Potency entry in the assay on CP335, in the assay on DFO2036, with DIV14, with DIV17, in the assay on DIV30 and in the assay on Dd2 was “inactive” throughout. Besides, the Potency result in the assay on ECU, in the assay with FAB9, in the assay on GB4, with HB3, in the assay on ICS and in the assay with JCK was “inactive” throughout. The Potency result in the assay with N140 and in the assay on P93_24 was “inactive” each time.

The values above are taken from PubChem BioAssay (NCATS).
